# Where a name gives a salt, the structure may show the parent alone.
# How the values were obtained:
# Conditions in all cases: 10 µM; exposure time: 3 h pre-incubation + 3 h imaging
# [1] = test system: Danio rerio larvae (5 dpf); test: optomotor response to red moving lines, difference vs DMSO (percentage points (treated minus DMSO)); higher = more of the behaviour than the DMSO vehicle control
# In short: (§1)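 5-dpf wild-type zebrafish larvae in 96-well ProxiPlates were exposed to library drugs at 10 µM (diluted 1000× from DMSO stocks into egg water). There were 48 larvae per drug, exposed 3 h before and 3 h during imaging at 28.5 °C. Images taken every 6 s covered a 3-h program of rest, moving coloured lines and acoustic pulses, and an ImageJ macro scored movement and upper-half location. Each behaviour score is the treated-group mean minus the DMSO vehicle mean, in percentage points.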
# [2] = test system: Danio rerio larvae (5 dpf); test: excitability to 1-s acoustic pulses, difference vs DMSO (percentage points (treated minus DMSO)); higher = more of the behaviour than the DMSO vehicle control
# In short: as §1
# [3] = test system: Danio rerio larvae (5 dpf); test: activity during period 15 (no stimuli), difference vs DMSO (percentage points (treated minus DMSO)); higher = more of the behaviour than the DMSO vehicle control
# In short: as §1
# [4] = test system: Danio rerio larvae (5 dpf); test: activity during first hour (no stimuli), difference vs DMSO (percentage points (treated minus DMSO)); higher = more of the behaviour than the DMSO vehicle control
# In short: as §1
# [5] = test system: Danio rerio larvae (5 dpf); test: optomotor response to blue moving lines, difference vs DMSO (percentage points (treated minus DMSO)); higher = more of the behaviour than the DMSO vehicle control
# In short: as §1
# [6] = test system: Danio rerio larvae (5 dpf); test: optomotor response to green moving lines, difference vs DMSO (percentage points (treated minus DMSO)); higher = more of the behaviour than the DMSO vehicle control
# In short: as §1
# [7] = test system: Danio rerio larvae (5 dpf); test: optomotor response to fast red moving lines, difference vs DMSO (percentage points (treated minus DMSO)); higher = more of the behaviour than the DMSO vehicle control
# In short: as §1
# [8] = test system: Danio rerio larvae (5 dpf); test: habituation to 1-s acoustic pulses, difference vs DMSO (percentage points (treated minus DMSO)); higher = more of the behaviour than the DMSO vehicle control
# In short: as §1
# [9] = test system: Danio rerio larvae (5 dpf); test: startle response to 20-s acoustic pulses, difference vs DMSO (percentage points (treated minus DMSO)); higher = more of the behaviour than the DMSO vehicle control
# In short: as §1
structure (smiles),measurement,setting,value
COc1c(C)c2c(c(O)c1C/C=C(\C)CCC(=O)OCCN1CCOCC1)C(=O)OC2 [Mycophenolate mofetil],optomotor response to red moving lines,[1],12.2
CO[C@H]1/C=C/O[C@@]2(C)Oc3c(C)c(O)c4c(O)c(c5c(nc6cc(C)ccn65)c4c3C2=O)NC(=O)/C(C)=C\C=C\[C@H](C)[C@H](O)[C@@H](C)[C@@H](O)[C@@H](C)[C@H](OC(C)=O)[C@@H]1C [Rifaximin],excitability to 1-s acoustic pulses,[2],4.07
same,activity during period 15,[3],-11.6
same,activity during first hour,[4],-0.0836
CN1CC(=O)N2[C@H](c3ccc4c(c3)OCO4)c3[nH]c4ccccc4c3C[C@@H]2C1=O [Tadalafil],optomotor response to red moving lines,[1],-0.75
same,activity during period 15,[3],-1.47
same,optomotor response to blue moving lines,[5],-3.81
same,optomotor response to green moving lines,[6],-0.909
CCCN(CCC)S(=O)(=O)c1ccc(C(=O)O)cc1 [Probenecid],optomotor response to red moving lines,[1],-2.21
same,activity during period 15,[3],-4.09
same,optomotor response to blue moving lines,[5],2.07
CCOc1nc2cccc(C(=O)O)c2n1Cc1ccc(-c2ccccc2-c2nnn[nH]2)cc1 [Candesartan],optomotor response to red moving lines,[1],4.89
same,activity during period 15,[3],-1.51
same,optomotor response to blue moving lines,[5],9.66
same,optomotor response to green moving lines,[6],0.689
CCCCc1nc(Cl)c(CO)n1Cc1ccc(-c2ccccc2-c2nnn[nH]2)cc1 [Losartan potassium],excitability to 1-s acoustic pulses,[2],5.58
same,activity during period 15,[3],3.67
same,activity during first hour,[4],13
same,optomotor response,[7],-3.43
CC(C)(C)NC(=O)[C@@H]1C[C@@H]2CCCC[C@@H]2CN1C[C@@H](O)[C@H](Cc1ccccc1)NC(=O)[C@H](CC(N)=O)NC(=O)c1ccc2ccccc2n1 [Saquinavir mesylate],habituation to 1-s acoustic pulses,[8],-0.0249
same,activity during period 15,[3],-12.8
same,activity during first hour,[4],-9.81
CC(C)C(=O)OCC(=O)[C@@]12O[C@H](C3CCCCC3)O[C@@H]1C[C@H]1[C@@H]3CCC4=CC(=O)C=C[C@]4(C)[C@H]3[C@@H](O)C[C@@]12C [Ciclesonide],excitability to 1-s acoustic pulses,[2],4.96
same,activity during period 15,[3],-5.84
same,activity during first hour,[4],-9.57
same,startle response to 20-s acoustic pulses,[9],-4.94
same,optomotor response,[7],-3.93
CC(=O)Oc1ccccc1C(=O)O [Aspirin],optomotor response to red moving lines,[1],7.38
same,optomotor response to blue moving lines,[5],2.57
CN(C)CCC[C@@]1(c2ccc(F)cc2)OCc2cc(C#N)ccc21 [Escitalopram oxalate],optomotor response to red moving lines,[1],-7.88
same,activity during period 15,[3],-18.3
same,optomotor response to blue moving lines,[5],1.97
C=C1[C@H](CO)[C@@H](O)C[C@@H]1n1cnc2c(=O)[nH]c(N)nc21 [Entecavir],optomotor response to red moving lines,[1],1.68
same,activity during period 15,[3],-0.773
same,optomotor response to green moving lines,[6],0.498
same,optomotor response,[7],-0.927
CCCc1nc(C(C)(C)O)c(C(=O)O)n1Cc1ccc(-c2ccccc2-c2nnn[nH]2)cc1 [Olmesartan],habituation to 1-s acoustic pulses,[8],3.67
same,activity during first hour,[4],12.1
same,optomotor response,[7],-5.64
CC1(C)O[C@@H]2[C@@H](CO[C@@]3(COS(N)(=O)=O)OC(C)(C)O[C@@H]23)O1 [Topiramate],excitability to 1-s acoustic pulses,[2],4.36
same,optomotor response to red moving lines,[1],-0.793
same,optomotor response to blue moving lines,[5],-3.75
same,startle response to 20-s acoustic pulses,[9],0.811
CN(CCOc1ccc(NS(C)(=O)=O)cc1)CCc1ccc(NS(C)(=O)=O)cc1 [Dofetilide],habituation to 1-s acoustic pulses,[8],5.42
same,activity during first hour,[4],1.68
same,startle response to 20-s acoustic pulses,[9],0.873
Cc1cc(C2CCCCC2)n(O)c(=O)c1 [Ciclopirox],habituation to 1-s acoustic pulses,[8],0.443
same,excitability to 1-s acoustic pulses,[2],5.96
same,activity during period 15,[3],10.7
same,activity during first hour,[4],2.44
COc1cc2nc(N3CCN(C(=O)C4COc5ccccc5O4)CC3)nc(N)c2cc1OC (configuration not stated) [Doxazosin mesylate],habituation to 1-s acoustic pulses,[8],-2.28
same,activity during first hour,[4],-2.96
same,optomotor response to green moving lines,[6],-8.3
CNCc1ccc(-c2[nH]c3cc(F)cc4c3c2CCNC4=O)cc1 [Rucaparib camsylate],optomotor response to red moving lines,[1],2.5
O=C(O[C@@H]1C[C@@H]2C[C@H]3C[C@H](C1)N2CC3=O)c1c[nH]c2ccccc12 [Dolasetron mesylate],activity during period 15,[3],-1.51
same,activity during first hour,[4],-1.16
same,startle response to 20-s acoustic pulses,[9],2.42
same,optomotor response,[7],-6.96
CNS(=O)(=O)Cc1ccc2[nH]cc(CCN(C)C)c2c1 [Sumatriptan succinate],habituation to 1-s acoustic pulses,[8],-0.62
same,activity during first hour,[4],7.71
same,optomotor response,[7],-17.2
O=C(NCC1CCCCN1)c1cc(OCC(F)(F)F)ccc1OCC(F)(F)F (configuration not stated) [Flecainide acetate],habituation to 1-s acoustic pulses,[8],-2.35
same,activity during first hour,[4],0.441
CC(C)c1ccc2oc3nc(N)c(C(=O)O)cc3c(=O)c2c1 [Amlexanox],excitability to 1-s acoustic pulses,[2],6.32
same,activity during period 15,[3],7.93
same,activity during first hour,[4],6.6
same,optomotor response,[7],-1.36
CCOC(=O)[C@H](CCc1ccccc1)N[C@@H](C)C(=O)N1[C@H](C(=O)O)C[C@@H]2CCC[C@@H]21 [Ramipril],activity during first hour,[4],2.6
same,optomotor response to green moving lines,[6],-0.542
same,optomotor response,[7],-1.3
NC(=O)N1c2ccccc2C=Cc2ccccc21 [Carbamazepine],optomotor response to red moving lines,[1],-0.139
same,startle response to 20-s acoustic pulses,[9],2.54
Nc1nc2[nH]cc(CCc3ccc(C(=O)N[C@@H](CCC(=O)O)C(=O)O)cc3)c2c(=O)[nH]1 [Pemetrexed],excitability to 1-s acoustic pulses,[2],2.29
same,optomotor response to red moving lines,[1],-7.22
CC(=O)S[C@@H]1CC2=CC(=O)CC[C@]2(C)[C@H]2CC[C@@]3(C)[C@@H](CC[C@@]34CCC(=O)O4)[C@H]12 [Spironolactone],habituation to 1-s acoustic pulses,[8],-0.287
same,optomotor response to blue moving lines,[5],1.86
same,optomotor response to green moving lines,[6],3.9
same,startle response to 20-s acoustic pulses,[9],1.64
COc1ccccc1OCC(O)CN1CCN(CC(=O)Nc2c(C)cccc2C)CC1 (configuration not stated) [Ranolazine dihydrochloride],habituation to 1-s acoustic pulses,[8],-4.45
same,excitability to 1-s acoustic pulses,[2],1.94
same,optomotor response to red moving lines,[1],9.27
Cc1ccc(NC(=O)c2ccc(CN3CCN(C)CC3)cc2)cc1Nc1nccc(-c2cccnc2)n1 [Imatinib mesylate],activity during period 15,[3],-11.6
same,optomotor response to blue moving lines,[5],-0.219
CC(C)OC(=O)C(C)(C)Oc1ccc(C(=O)c2ccc(Cl)cc2)cc1 [Fenofibrate],optomotor response to red moving lines,[1],16.3
same,startle response to 20-s acoustic pulses,[9],-3.27
CCN(Cc1ccncc1)C(=O)C(CO)c1ccccc1 (configuration not stated) [Tropicamide],optomotor response to red moving lines,[1],1.4
same,activity during period 15,[3],6.31
